# PMC11006913
# What was measured:
# Experiment in all cases: PBM; 200 nM protein, PBS
# Conditions in all cases: dsDNA, one strand shown
# HOXC9 [1] = biological target: HOXC9 (Homo sapiens, UniProt P31274 178-260, K195R)
# HOXC9 [2] = biological target: HOXC9 (Homo sapiens, UniProt P31274 178-260)
# HOXD13 [3] = biological target: HOXD13 (Homo sapiens, UniProt P35453 263-343, T313R)
# PITX2 = PITX2 (Homo sapiens, UniProt Q99697 72-157)
# HOXC9 [4] = biological target: HOXC9 (Homo sapiens, UniProt P31274 178-260, R193K)
# HOXD13 [5] = biological target: HOXD13 (Homo sapiens, UniProt P35453 263-343)
# HOXD13 [6] = biological target: HOXD13 (Homo sapiens, UniProt P35453 263-343, T313A)
# HOXC9 [7] = biological target: HOXC9 (Homo sapiens, UniProt P31274 178-260, R222W)
# HOXA2 [8] = biological target: HOXA2 (Homo sapiens, UniProt O43364 129-215, R185T)
# ALX3 [9] = biological target: ALX3 (Homo sapiens, UniProt O95076 139-225, N203Q)
# HOXA2 [10] = biological target: HOXA2 (Homo sapiens, UniProt O43364 129-215, R185K)
# ALX3 [11] = biological target: ALX3 (Homo sapiens, UniProt O95076 139-225)
# ALX3 [12] = biological target: ALX3 (Homo sapiens, UniProt O95076 139-225, L168Q)
# ALX3 [13] = biological target: ALX3 (Homo sapiens, UniProt O95076 139-225, L168V)
# HOXA2 [14] = biological target: HOXA2 (Homo sapiens, UniProt O43364 129-215, Y150S)
# ALX3 [15] = biological target: ALX3 (Homo sapiens, UniProt O95076 139-225, N203S)
# HOXA2 [16] = biological target: HOXA2 (Homo sapiens, UniProt O43364 129-215)
# HOXB9 = HOXB9 (Homo sapiens, UniProt P17482 171-250, R186Q)
# MSX2 [17] = biological target: MSX2 (Homo sapiens, UniProt P35548 130-214, R199I)
# MSX2 [18] = biological target: MSX2 (Homo sapiens, UniProt P35548 130-214)
# MSX2 [19] = biological target: MSX2 (Homo sapiens, UniProt P35548 130-214, F161Y)
# VENTX = biological target: T1, VENTX (Homo sapiens, UniProt O95231 78-163)
# T1 sequence: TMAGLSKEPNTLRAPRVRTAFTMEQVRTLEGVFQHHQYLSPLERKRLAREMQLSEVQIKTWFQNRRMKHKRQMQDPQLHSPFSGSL
# ALX4 = ALX4 (Homo sapiens, UniProt Q9H161 200-286)
# HOXA7 [20] = biological target: HOXA7 (Homo sapiens, UniProt P31268 116-202)
# HOXC10 [21] = biological target: HOXC10 (Homo sapiens, UniProt Q9NYD6 254-340)
# HOXC10 [22] = biological target: HOXC10 (Homo sapiens, UniProt Q9NYD6 254-340, K271E)
# HOXA7 [23] = biological target: HOXA7 (Homo sapiens, UniProt P31268 116-202, W177C)
# Chain of HOXA7 (Homo sapiens, UniProt P31268 116-202, W177C) (P31268 116-202 W177C): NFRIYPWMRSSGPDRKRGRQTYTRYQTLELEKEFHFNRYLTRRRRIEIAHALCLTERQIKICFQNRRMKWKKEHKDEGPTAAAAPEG
# Chain of HOXC9 (Homo sapiens, UniProt P31274 178-260, R193K) (P31274 178-260 R193K): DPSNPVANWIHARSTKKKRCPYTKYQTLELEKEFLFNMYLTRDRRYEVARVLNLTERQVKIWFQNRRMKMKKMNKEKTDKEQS
# Chain of HOXD13 (Homo sapiens, UniProt P35453 263-343, T313A) (P35453 263-343 T313A): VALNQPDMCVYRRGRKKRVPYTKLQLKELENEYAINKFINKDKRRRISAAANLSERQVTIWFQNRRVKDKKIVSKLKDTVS
# Chain of HOXA2 (Homo sapiens, UniProt O43364 129-215, Y150S) (O43364 129-215 Y150S): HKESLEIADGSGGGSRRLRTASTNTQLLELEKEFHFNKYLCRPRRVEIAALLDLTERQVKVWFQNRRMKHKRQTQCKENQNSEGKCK
# Chain of HOXD13 (Homo sapiens, UniProt P35453 263-343) (P35453 263-343): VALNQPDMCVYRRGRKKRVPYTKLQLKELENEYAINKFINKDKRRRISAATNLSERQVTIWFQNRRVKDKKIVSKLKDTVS
# Chain of HOXA2 (Homo sapiens, UniProt O43364 129-215, R185K) (O43364 129-215 R185K): as the sequence (O43364 129-215 Y150S) above, with S22Y, R57K counted along it
# Chain of HOXC9 (Homo sapiens, UniProt P31274 178-260, K195R) (P31274 178-260 K195R): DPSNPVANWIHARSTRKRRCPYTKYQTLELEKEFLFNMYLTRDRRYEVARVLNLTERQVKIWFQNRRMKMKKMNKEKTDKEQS
# Chain of HOXC9 (Homo sapiens, UniProt P31274 178-260) (P31274 178-260): as the sequence (P31274 178-260 R193K) above, with K16R counted along it
# Chain of HOXA2 (Homo sapiens, UniProt O43364 129-215, R185T) (O43364 129-215 R185T): as the sequence (O43364 129-215 Y150S) above, with S22Y, R57T counted along it
# Chain of HOXA2 (Homo sapiens, UniProt O43364 129-215) (O43364 129-215): as the sequence (O43364 129-215 Y150S) above, with S22Y counted along it
# Chain of HOXC9 (Homo sapiens, UniProt P31274 178-260, R222W) (P31274 178-260 R222W): as the sequence (P31274 178-260 R193K) above, with K16R, R45W counted along it
# Chain of HOXD13 (Homo sapiens, UniProt P35453 263-343, T313R) (P35453 263-343 T313R): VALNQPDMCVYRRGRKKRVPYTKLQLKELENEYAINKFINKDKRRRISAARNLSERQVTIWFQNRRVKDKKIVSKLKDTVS
# Chain of ALX3 (Homo sapiens, UniProt O95076 139-225) (O95076 139-225): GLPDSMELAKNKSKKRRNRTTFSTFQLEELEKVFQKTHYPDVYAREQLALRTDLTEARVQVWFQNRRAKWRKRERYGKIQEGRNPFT
# Chain of HOXA7 (Homo sapiens, UniProt P31268 116-202) (P31268 116-202): as the sequence (P31268 116-202 W177C) above, with C62W counted along it
# Chain of ALX3 (Homo sapiens, UniProt O95076 139-225, L168V) (O95076 139-225 L168V): as the sequence (O95076 139-225) above, with L30V counted along it
# Chain of MSX2 (Homo sapiens, UniProt P35548 130-214, R199I) (P35548 130-214 R199I): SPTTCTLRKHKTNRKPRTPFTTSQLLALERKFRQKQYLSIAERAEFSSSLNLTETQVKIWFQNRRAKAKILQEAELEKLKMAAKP
# Chain of ALX3 (Homo sapiens, UniProt O95076 139-225, N203Q) (O95076 139-225 N203Q): as the sequence (O95076 139-225) above, with N65Q counted along it
# Chain of HOXB9 (P17482 171-250 R186Q): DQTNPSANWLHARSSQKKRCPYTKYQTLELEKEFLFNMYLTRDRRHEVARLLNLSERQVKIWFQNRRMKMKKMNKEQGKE
# Chain of ALX3 (Homo sapiens, UniProt O95076 139-225, N203S) (O95076 139-225 N203S): as the sequence (O95076 139-225) above, with N65S counted along it
# Chain of HOXC10 (Homo sapiens, UniProt Q9NYD6 254-340) (Q9NYD6 254-340): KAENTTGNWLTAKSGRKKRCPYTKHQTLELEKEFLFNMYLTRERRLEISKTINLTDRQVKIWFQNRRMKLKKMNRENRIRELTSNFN
# Chain of MSX2 (Homo sapiens, UniProt P35548 130-214, F161Y) (P35548 130-214 F161Y): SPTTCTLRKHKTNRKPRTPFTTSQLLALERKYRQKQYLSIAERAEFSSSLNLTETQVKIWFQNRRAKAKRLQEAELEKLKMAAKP
# Chain of ALX3 (Homo sapiens, UniProt O95076 139-225, L168Q) (O95076 139-225 L168Q): as the sequence (O95076 139-225) above, with L30Q counted along it
# Chain of ALX4 (Q9H161 200-286): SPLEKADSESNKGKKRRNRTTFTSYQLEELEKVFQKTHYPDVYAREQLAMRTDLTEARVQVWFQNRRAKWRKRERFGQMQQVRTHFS
# Chain of HOXC10 (Homo sapiens, UniProt Q9NYD6 254-340, K271E) (Q9NYD6 254-340 K271E): as the sequence (Q9NYD6 254-340) above, with K18E counted along it
# Chain of MSX2 (Homo sapiens, UniProt P35548 130-214) (P35548 130-214): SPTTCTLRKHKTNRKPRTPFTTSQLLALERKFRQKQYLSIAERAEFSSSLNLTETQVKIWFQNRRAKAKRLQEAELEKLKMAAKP
sequence,measurement,setting,value
GCAGCGCC,binding signal,HOXC9 [1],"9.72 upbm affinity estimate (log intensity, higher = more binding, comparable within an allelic series)"
same,binding signal,HOXC9 [2],"9.88 upbm affinity estimate (log intensity, higher = more binding, comparable within an allelic series)"
same,binding signal,HOXD13 [3],"9.55 upbm affinity estimate (log intensity, higher = more binding, comparable within an allelic series)"
same,binding signal,PITX2,"7.75 upbm affinity estimate (log intensity, higher = more binding, comparable within an allelic series)"
same,binding signal,HOXC9 [4],"9.72 upbm affinity estimate (log intensity, higher = more binding, comparable within an allelic series)"
same,binding signal,HOXD13 [5],"9.61 upbm affinity estimate (log intensity, higher = more binding, comparable within an allelic series)"
same,binding signal,HOXD13 [6],"9.59 upbm affinity estimate (log intensity, higher = more binding, comparable within an allelic series)"
same,binding signal,HOXC9 [7],"9.72 upbm affinity estimate (log intensity, higher = more binding, comparable within an allelic series)"
AGGTGGGG,binding signal,HOXC9 [1],"9.9 upbm affinity estimate (log intensity, higher = more binding, comparable within an allelic series)"
same,binding signal,HOXA2 [8],"7.38 upbm affinity estimate (log intensity, higher = more binding, comparable within an allelic series)"
same,binding signal,HOXC9 [2],"9.9 upbm affinity estimate (log intensity, higher = more binding, comparable within an allelic series)"
same,binding signal,ALX3 [9],"7.84 upbm affinity estimate (log intensity, higher = more binding, comparable within an allelic series)"
same,binding signal,HOXC9 [4],"9.81 upbm affinity estimate (log intensity, higher = more binding, comparable within an allelic series)"
same,binding signal,HOXA2 [10],"10.4 upbm affinity estimate (log intensity, higher = more binding, comparable within an allelic series)"
same,binding signal,ALX3 [11],"7.86 upbm affinity estimate (log intensity, higher = more binding, comparable within an allelic series)"
same,binding signal,ALX3 [12],"7.87 upbm affinity estimate (log intensity, higher = more binding, comparable within an allelic series)"
same,binding signal,HOXC9 [7],"9.81 upbm affinity estimate (log intensity, higher = more binding, comparable within an allelic series)"
same,binding signal,ALX3 [13],"7.85 upbm affinity estimate (log intensity, higher = more binding, comparable within an allelic series)"
same,binding signal,HOXA2 [14],"10.4 upbm affinity estimate (log intensity, higher = more binding, comparable within an allelic series)"
same,binding signal,ALX3 [15],"7.82 upbm affinity estimate (log intensity, higher = more binding, comparable within an allelic series)"
same,binding signal,HOXA2 [16],"7.26 upbm affinity estimate (log intensity, higher = more binding, comparable within an allelic series)"
ATTTAATA,binding signal,HOXC9 [1],"12.4 upbm affinity estimate (log intensity, higher = more binding, comparable within an allelic series)"
same,binding signal,HOXC9 [2],"12.5 upbm affinity estimate (log intensity, higher = more binding, comparable within an allelic series)"
same,binding signal,HOXD13 [3],"10.9 upbm affinity estimate (log intensity, higher = more binding, comparable within an allelic series)"
same,binding signal,HOXC9 [4],"12.4 upbm affinity estimate (log intensity, higher = more binding, comparable within an allelic series)"
same,binding signal,HOXD13 [5],"11.9 upbm affinity estimate (log intensity, higher = more binding, comparable within an allelic series)"
same,binding signal,HOXD13 [6],"11.8 upbm affinity estimate (log intensity, higher = more binding, comparable within an allelic series)"
same,binding signal,HOXB9,"11.4 upbm affinity estimate (log intensity, higher = more binding, comparable within an allelic series)"
same,binding signal,HOXC9 [7],"11.1 upbm affinity estimate (log intensity, higher = more binding, comparable within an allelic series)"
CCCTGCGG,binding signal,HOXC9 [1],"9.55 upbm affinity estimate (log intensity, higher = more binding, comparable within an allelic series)"
same,binding signal,HOXA2 [8],"7.02 upbm affinity estimate (log intensity, higher = more binding, comparable within an allelic series)"
same,binding signal,HOXC9 [2],"9.73 upbm affinity estimate (log intensity, higher = more binding, comparable within an allelic series)"
same,binding signal,HOXD13 [3],"9.39 upbm affinity estimate (log intensity, higher = more binding, comparable within an allelic series)"
same,binding signal,HOXC9 [4],"9.6 upbm affinity estimate (log intensity, higher = more binding, comparable within an allelic series)"
same,binding signal,HOXA2 [10],"10.3 upbm affinity estimate (log intensity, higher = more binding, comparable within an allelic series)"
same,binding signal,HOXD13 [5],"9.44 upbm affinity estimate (log intensity, higher = more binding, comparable within an allelic series)"
same,binding signal,HOXD13 [6],"9.6 upbm affinity estimate (log intensity, higher = more binding, comparable within an allelic series)"
same,binding signal,HOXC9 [7],"9.56 upbm affinity estimate (log intensity, higher = more binding, comparable within an allelic series)"
same,binding signal,HOXA2 [14],"10.5 upbm affinity estimate (log intensity, higher = more binding, comparable within an allelic series)"
same,binding signal,HOXA2 [16],"7 upbm affinity estimate (log intensity, higher = more binding, comparable within an allelic series)"
ATATGAAA,binding signal,HOXC9 [1],"11.4 upbm affinity estimate (log intensity, higher = more binding, comparable within an allelic series)"
same,binding signal,HOXC9 [2],"11.3 upbm affinity estimate (log intensity, higher = more binding, comparable within an allelic series)"
same,binding signal,HOXC9 [4],"11.4 upbm affinity estimate (log intensity, higher = more binding, comparable within an allelic series)"
CCTGCCGC,binding signal,HOXC9 [1],"9.4 upbm affinity estimate (log intensity, higher = more binding, comparable within an allelic series)"
same,binding signal,HOXA2 [8],"6.91 upbm affinity estimate (log intensity, higher = more binding, comparable within an allelic series)"
same,binding signal,HOXC9 [2],"9.49 upbm affinity estimate (log intensity, higher = more binding, comparable within an allelic series)"
same,binding signal,HOXC9 [4],"9.31 upbm affinity estimate (log intensity, higher = more binding, comparable within an allelic series)"
same,binding signal,HOXA2 [10],"9.96 upbm affinity estimate (log intensity, higher = more binding, comparable within an allelic series)"
same,binding signal,HOXC9 [7],"9.67 upbm affinity estimate (log intensity, higher = more binding, comparable within an allelic series)"
same,binding signal,HOXA2 [14],"10.4 upbm affinity estimate (log intensity, higher = more binding, comparable within an allelic series)"
same,binding signal,HOXA2 [16],"7.06 upbm affinity estimate (log intensity, higher = more binding, comparable within an allelic series)"
CGCGGGAG,binding signal,HOXC9 [1],"9.47 upbm affinity estimate (log intensity, higher = more binding, comparable within an allelic series)"
same,binding signal,HOXC9 [2],"9.59 upbm affinity estimate (log intensity, higher = more binding, comparable within an allelic series)"
same,binding signal,MSX2 [17],"9.38 upbm affinity estimate (log intensity, higher = more binding, comparable within an allelic series)"
same,binding signal,HOXC9 [4],"9.43 upbm affinity estimate (log intensity, higher = more binding, comparable within an allelic series)"
same,binding signal,MSX2 [18],"9.23 upbm affinity estimate (log intensity, higher = more binding, comparable within an allelic series)"
same,binding signal,HOXC9 [7],"9.64 upbm affinity estimate (log intensity, higher = more binding, comparable within an allelic series)"
same,binding signal,MSX2 [19],"9.25 upbm affinity estimate (log intensity, higher = more binding, comparable within an allelic series)"
CGTTAAAG,binding signal,HOXC9 [1],"11.3 upbm affinity estimate (log intensity, higher = more binding, comparable within an allelic series)"
same,binding signal,HOXC9 [2],"11.4 upbm affinity estimate (log intensity, higher = more binding, comparable within an allelic series)"
same,binding signal,HOXC9 [4],"11.3 upbm affinity estimate (log intensity, higher = more binding, comparable within an allelic series)"
AGGGGCTC,binding signal,HOXC9 [1],"9.39 upbm affinity estimate (log intensity, higher = more binding, comparable within an allelic series)"
same,binding signal,HOXC9 [2],"9.62 upbm affinity estimate (log intensity, higher = more binding, comparable within an allelic series)"
same,binding signal,HOXD13 [3],"9.61 upbm affinity estimate (log intensity, higher = more binding, comparable within an allelic series)"
same,binding signal,HOXC9 [4],"9.46 upbm affinity estimate (log intensity, higher = more binding, comparable within an allelic series)"
same,binding signal,HOXD13 [5],"9.68 upbm affinity estimate (log intensity, higher = more binding, comparable within an allelic series)"
same,binding signal,HOXD13 [6],"9.7 upbm affinity estimate (log intensity, higher = more binding, comparable within an allelic series)"
same,binding signal,HOXC9 [7],"9.6 upbm affinity estimate (log intensity, higher = more binding, comparable within an allelic series)"
CATTTAGA,binding signal,HOXC9 [1],"11.1 upbm affinity estimate (log intensity, higher = more binding, comparable within an allelic series)"
same,binding signal,HOXC9 [2],"11.1 upbm affinity estimate (log intensity, higher = more binding, comparable within an allelic series)"
same,binding signal,HOXC9 [4],"11.3 upbm affinity estimate (log intensity, higher = more binding, comparable within an allelic series)"
TTATACAA,binding signal,ALX3 [11],"9.71 upbm affinity estimate (log intensity, higher = more binding, comparable within an allelic series)"
GCCCCAGC,binding signal,HOXC9 [1],"9.66 upbm affinity estimate (log intensity, higher = more binding, comparable within an allelic series)"
same,binding signal,HOXC9 [2],"9.84 upbm affinity estimate (log intensity, higher = more binding, comparable within an allelic series)"
same,binding signal,HOXC9 [4],"9.62 upbm affinity estimate (log intensity, higher = more binding, comparable within an allelic series)"
same,binding signal,HOXC9 [7],"9.7 upbm affinity estimate (log intensity, higher = more binding, comparable within an allelic series)"
CGATAACC,binding signal,VENTX,"9.81 upbm affinity estimate (log intensity, higher = more binding, comparable within an allelic series)"
CGACTTAA,binding signal,VENTX,"10.1 upbm affinity estimate (log intensity, higher = more binding, comparable within an allelic series)"
same,binding signal,ALX4,"10.3 upbm affinity estimate (log intensity, higher = more binding, comparable within an allelic series)"
CATTTACG,binding signal,VENTX,"10.4 upbm affinity estimate (log intensity, higher = more binding, comparable within an allelic series)"
CAGGTCCC,binding signal,HOXA7 [20],"8.47 upbm affinity estimate (log intensity, higher = more binding, comparable within an allelic series)"
same,binding signal,HOXC10 [21],"10 upbm affinity estimate (log intensity, higher = more binding, comparable within an allelic series)"
same,binding signal,HOXC10 [22],"10.1 upbm affinity estimate (log intensity, higher = more binding, comparable within an allelic series)"
same,binding signal,HOXA7 [23],"8.4 upbm affinity estimate (log intensity, higher = more binding, comparable within an allelic series)"
CCCCAGCC,binding signal,HOXC9 [1],"9.49 upbm affinity estimate (log intensity, higher = more binding, comparable within an allelic series)"
same,binding signal,HOXC9 [2],"9.68 upbm affinity estimate (log intensity, higher = more binding, comparable within an allelic series)"
same,binding signal,HOXC9 [4],"9.69 upbm affinity estimate (log intensity, higher = more binding, comparable within an allelic series)"
same,binding signal,HOXC9 [7],"9.68 upbm affinity estimate (log intensity, higher = more binding, comparable within an allelic series)"
